Drawing on PubChem BioAssay (NCI), this text covers growth for 17 compounds.

Molecules are shown by their SMILES. About 83,000 compounds went through this panel and 20% of them were active in at least one assay; those are over-represented in the sample as a whole.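 A percent growth of 40 corresponds to 60% growth inhibition; 0 means no net growth; -100 means all cells died. Active threshold: below 10.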 A number with no mark means an inactive call. Activity calls are given as the source filed them.

Among the test systems are T-47D breast; BT-549 breast; MDA-MB-435 melanoma; SW-620 colon; MCF7 breast; HCT-116 colon; HCC-2998 colon; KM12 colon; MDA-MB-468 breast.
What all share (assay): NCI-60 one-dose screen, 48 h (100 = growth as untreated, 0 = no growth, -100 = all killed)
Holding throughout (details): 10 µM

With `C#Cc1ccc(S(=O)(=O)Nc2cccc(-c3csc(NC(C)=O)n3)c2)cc1`, the growth with T-47D breast is 42.8%; in the assay with BT-549 breast, 55.7%; in the assay with MDA-MB-435 melanoma, 51.5%; in the assay with SW-620 colon, 95.2%; in the assay on MCF7 breast, 64.5%; in the assay with HCT-116 colon it was 77.9%. Further, the growth was 91.3% in the assay with HCC-2998 colon, 69.4% in the assay with KM12 colon and 37.9% in the assay on MDA-MB-468 breast.
Regarding `CC(=O)Nc1ccc(-c2cn(-c3cccc(C(=O)Nc4ccc(Cl)c(C(F)(F)F)c4)c3)nn2)cn1`, the growth is 16.3% with T-47D breast; -52.7% (active) in the assay with BT-549 breast; -70.6% (active) with MDA-MB-435 melanoma; -75.5% (active) in the assay with SW-620 colon; -48.3% (active) with MCF7 breast; -53.9% (active) with HCT-116 colon. Also, the growth with HCC-2998 colon was -36.1% (active); in the assay with KM12 colon, -3.58% (active); with MDA-MB-468 breast it was -68.5% (active).
As to `CC1(C)CC[C@]2(C(=O)NCCCNCCCCNCCCN)CC[C@]3(C)C(=CC[C@@H]4[C@@]5(C)Cc6c([nH]c7ccccc67)C(C)(C)[C@@H]5CC[C@]43C)[C@H]2C1`, the growth in the assay with T-47D breast is 78.7%; with BT-549 breast, 109%; in the assay on MDA-MB-435 melanoma it was 106%; in the assay with SW-620 colon, 113%; in the assay with MCF7 breast it was 62.9%; with HCT-116 colon, 65.3%. For the same compound, the figures for the growth with HCC-2998 colon, in the assay with KM12 colon and in the assay with MDA-MB-468 breast were 96.5%, 96.4% and 75.3%, respectively.
Regarding `O=C(CNc1nc(-c2ccccc2)cs1)Nc1ccc([N+](=O)[O-])cc1`, the growth is 2.53% (active) in the assay with T-47D breast; 12.3% in the assay on BT-549 breast; 40.6% in the assay on MDA-MB-435 melanoma; 7.63% (active) with SW-620 colon; 1.69% (active) in the assay with MCF7 breast; 11.7% with HCT-116 colon. In addition, the growth with HCC-2998 colon is -97.8% (active); in the assay on KM12 colon, 36.7%; in the assay on MDA-MB-468 breast, -88.2% (active).
On to `C=C1CCC2C3(C)COC(c4cc(F)cc(F)c4)OC3CCC2(C)C1C/C=C1/C(=O)OCC1O` (stereo not drawn), for which the growth is -50.1% (active) in the assay with T-47D breast; -81.1% (active) in the assay on BT-549 breast; -64.2% (active) with MDA-MB-435 melanoma; -61.9% (active) in the assay on SW-620 colon; -45.8% (active) in the assay with MCF7 breast; -69.2% (active) in the assay on HCT-116 colon. The growth in the assay with HCC-2998 colon is -79.9% (active); with KM12 colon, -77.9% (active); with MDA-MB-468 breast it was -58.2% (active).
With `Cc1ccc2nc(COc3ccc(C(=O)NNC(=S)NCCc4ccccc4)cc3)[nH]c2c1`, the growth in the assay on T-47D breast was 74%; in the assay on BT-549 breast, 105%; in the assay on MDA-MB-435 melanoma, 98.5%; in the assay on SW-620 colon, 96.3%; with MCF7 breast it was 50.5%; with HCT-116 colon, 57.3%. In addition, the growth with HCC-2998 colon is 73.9%; in the assay with KM12 colon, 63.4%; in the assay on MDA-MB-468 breast, 15.5%.
Consider `O=C(COc1ccc(NC(=O)Nc2ccc(Cl)cc2)cc1)N=Nc1c(O)[nH]c2ccc([N+](=O)[O-])cc12`, for which the growth was 7.65% (active) in the assay with T-47D breast; 22.2% in the assay with BT-549 breast; 17% in the assay on MDA-MB-435 melanoma; 19.9% in the assay with SW-620 colon; -36.4% (active) in the assay with MCF7 breast; -37.8% (active) in the assay on HCT-116 colon. Further, the values for the growth with HCC-2998 colon, in the assay with KM12 colon and in the assay on MDA-MB-468 breast were 26.3%, -46.6% (active) and -54.6% (active), respectively.
In the case of `Brc1ccc(/C=C/c2n(Cc3ccc4ccccc4c3)c3ccccc3[n+]2Cc2ccc3ccccc3c2)cc1`, the growth is -58.1% (active) with T-47D breast; -56.6% (active) in the assay on BT-549 breast; -94% (active) in the assay with MDA-MB-435 melanoma; -73.9% (active) in the assay with SW-620 colon; -65.7% (active) in the assay with MCF7 breast; -86.5% (active) in the assay with HCT-116 colon. Further, the growth was -98% (active) with HCC-2998 colon, -40.7% (active) in the assay on KM12 colon and -88.7% (active) with MDA-MB-468 breast.
Turning to `CCCn1c(=O)c2[nH]c(-c3ccc(OCc4nc5ccc(C(F)(F)F)cc5[nH]4)cc3)nc2n(CCC)c1=O`, the growth in the assay with T-47D breast is 33.2%; in the assay on BT-549 breast, 41.7%; with MDA-MB-435 melanoma, 63%; in the assay on SW-620 colon it was 70%; with MCF7 breast, 28.3%; in the assay with HCT-116 colon, 25.2%. Besides, the values for the growth with HCC-2998 colon, in the assay on KM12 colon and with MDA-MB-468 breast were 76.7%, 55.5% and 30.8%, respectively.
Consider `COc1cc(C2CC(c3ccccc3)=Nc3c(N)nc(N)nc3N2)ccc1Oc1nc(Nc2ccc(F)cc2)nc(N(C)C)n1` (stereo not drawn), for which the growth in the assay on T-47D breast is 54.4%; in the assay on BT-549 breast, 45%; with MDA-MB-435 melanoma, 15.4%; in the assay with SW-620 colon, 44.6%; in the assay with MCF7 breast, 2.04% (active); in the assay with HCT-116 colon, 3.43% (active). The growth in the assay on HCC-2998 colon was 47.7%; in the assay on KM12 colon, 31.6%; in the assay with MDA-MB-468 breast, 1.47% (active).
Take `COc1cccc(-c2nn(-c3ccccc3)cc2-c2ccnc(NCCCNC(=O)Nc3ccc(F)cc3)c2)c1`: the growth was 4.77% (active) in the assay on T-47D breast; -20.6% (active) with BT-549 breast; -59% (active) in the assay on MDA-MB-435 melanoma; 14.5% with SW-620 colon; -15.5% (active) in the assay with MCF7 breast; 6.26% (active) in the assay with HCT-116 colon. Besides, the growth in the assay with HCC-2998 colon is -25.1% (active); in the assay with KM12 colon, 5.44% (active); in the assay with MDA-MB-468 breast, -54.7% (active).
For `O=C1Nc2ccc(F)cc2/C1=C/c1cccc(OCc2ccccn2)c1`, the growth in the assay on T-47D breast was 45%; with BT-549 breast, 24.1%; in the assay on MDA-MB-435 melanoma it was -9.87% (active); in the assay with SW-620 colon it was -0.341% (active); in the assay with MCF7 breast, 3.16% (active); in the assay with HCT-116 colon it was 1.75% (active). In addition, the values for the growth in the assay on HCC-2998 colon, in the assay with KM12 colon and in the assay on MDA-MB-468 breast were 74.1%, 15.4% and -5.96% (active), respectively.
`COc1ccc2[nH]c(O)c(N=NC(=O)c3cc(-c4ccc(C)cc4)nc4ccccc34)c2c1`: the growth with T-47D breast was 69%; in the assay on BT-549 breast, 139%; with MDA-MB-435 melanoma it was 95.4%; in the assay on SW-620 colon it was 107%; in the assay with MCF7 breast, 61%; in the assay with HCT-116 colon, 78.1%. Besides, the growth in the assay with HCC-2998 colon was 115%; in the assay on KM12 colon it was 95.1%; in the assay with MDA-MB-468 breast it was 76.2%.
For `CC(=O)C1=C(C)NC(SCC(=O)Nc2ccc(S(=O)(=O)Nc3cc(C)on3)cc2)=NC1c1ccccc1` (stereo not drawn), the growth with T-47D breast was 99.3%; in the assay on BT-549 breast it was 114%; in the assay on MDA-MB-435 melanoma it was 99.6%; in the assay on SW-620 colon it was 106%; in the assay on MCF7 breast it was 87.5%; in the assay with HCT-116 colon, 105%. Besides, the growth is 112% in the assay on HCC-2998 colon, 99.8% in the assay with KM12 colon and 111% in the assay on MDA-MB-468 breast.
Regarding `CC(C)NC(=O)c1cc(-c2ccc(NC(=O)Nc3ccc(N4CCN(C)CC4)c(C(F)(F)F)c3)cc2)nc2cccnc12`, the growth in the assay on T-47D breast was -16.6% (active); with BT-549 breast, -95.5% (active); in the assay with MDA-MB-435 melanoma, -96.5% (active); with SW-620 colon it was -64.6% (active); in the assay with MCF7 breast, -75.6% (active); in the assay on HCT-116 colon it was -90.6% (active). The values for the growth with HCC-2998 colon, in the assay on KM12 colon and in the assay with MDA-MB-468 breast were -97.9% (active), -83.6% (active) and -90.9% (active), respectively.
On to `C/C(=C\c1ccc(O)cc1O)c1ccc2ccc(O)cc2[o+]1`, for which the growth in the assay with T-47D breast is 56%; with BT-549 breast it was 45.5%; in the assay on MDA-MB-435 melanoma it was 21.4%; in the assay on SW-620 colon, 44.8%; in the assay with MCF7 breast, 22.2%; in the assay on HCT-116 colon, 26.9%. Besides, the growth in the assay on HCC-2998 colon was 61.4%; with KM12 colon, 22.5%; in the assay with MDA-MB-468 breast, 64%.
Regarding `CCOC(=O)C1=C(N)N(c2ccc(C)cc2)C2=C(C(=O)CC(C)(C)C2)C1c1ccccc1OC` (stereo not drawn), the growth was 97.8% with T-47D breast; 95.7% in the assay with BT-549 breast; 111% with MDA-MB-435 melanoma; 105% with SW-620 colon; 93.5% with MCF7 breast; 103% with HCT-116 colon. In addition, the growth is 106% with HCC-2998 colon, 108% with KM12 colon and 101% in the assay on MDA-MB-468 breast.
